Common to all, as to assay: NCI-60 one-dose screen, 48 h (100 = growth as untreated, 0 = no growth, -100 = all killed)
Common to all, as to conditions: 10 µM unless noted

Test [1] has as its system HCT-15 colon.
Test [2] relates to HT29 colon.
The subject of test [3] is SNB-75 CNS.
Test [4] relates to SNB-19 CNS.
Test [5] concerns U251 CNS.
Test [6] concerns PC-3 prostate.
The test system of test [7] is SK-MEL-5 melanoma.
In test [8] the test system is UACC-62 melanoma.
The subject of test [9] is SK-MEL-28 melanoma.
For test [10], the system named is SK-MEL-2 melanoma.
The test system of test [11] is EKVX NSCLC.
Test [12] concerns SN12C renal.
Test [13] has as its system UO-31 renal.
The test system of test [14] is TK-10 renal.
The test system of test [15] is ACHN renal.
The subject of test [16] is CAKI-1 renal.
In test [17] the test system is A498 renal.
Test [18] has as its system CCRF-CEM leukemia.
The test system of test [19] is MOLT-4 leukemia.

Compounds without any hit were thinned out: in the full panel of roughly 83,000, 20% have a hit.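 Activity criterion: percent growth below 10, measured after cells in 96-well plates were exposed to a single compound concentration for 48 hours.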 Unmarked numbers belong to inactive results. Calls of active or inactive are those of the source.

For the compound `O=c1c2ccccc2nc(-c2ccccc2)n1/N=C/c1ccc2ccccc2c1`, the growth is 13.1% in test [1]; 19.9% in test [2]; 65.8% in test [3]; 56.8% in test [4]; 31.2% in test [5]; 53.4% in [6]. For the same compound, the growth in [7] is 38.5%; in test [8] it was 35.8%; in test [9] it was 61.7%; in test [10] it was 116%; in test [11], 80.3%; in test [12], 52.5%. Also, the growth in test [13] is 58.5%; in test [14], 72.9%; in [15], 42.5%; in test [16] it was 48.5%; in test [17], 94.6%; in [18] it was 51.9%. Further, the growth in test [19] was 19.5%.
With `CC(=O)Nc1ccc(-c2nc3cc(-c4ccc(O)cc4)ccc3n2C)cc1`, the growth is 36.8% in test [1]; 53.6% in test [2]; 44.1% in test [3]; 68.8% in [4]; 59.9% in test [5]; 74.6% in [6]. For the same compound, the growth in test [7] was 78.3%; in [8] it was 51.4%; in test [9] it was 74.3%; in [10] it was 84.1%; in [11], 56.3%; in [12], 40.1%. In addition, the growth in test [13] was 30.8%; in test [14], 79%; in [15] it was 50.3%; in test [16], 34.6%; in [17], 72.4%; in test [18], 43.8%. Further, in test [19], the growth was 13.9%.
Take `NS(=O)(=O)c1ccc(N=Nc2c(O)n(CC(=O)Nc3ccccc3)c3ccccc23)cc1`: the growth in test [1] is 16%; in test [2], 2.37% (active); in test [3] it was 42.2%; in test [4], 20.2%; in [5] it was -15.1% (active); in test [6], 20.8%. Further, the growth in [7] was 24.6%; in [8], 22.1%; in test [9], -2.1% (active); in test [10] it was 42.7%; in test [11], 38.4%; in test [12], 52.7%. For the same compound, the growth in test [13] was 31.1%; in [14], 84%; in test [15], 11%; in test [16], 7.36% (active); in test [17], 60%; in [18], 50.2%. In addition, the growth in test [19] was 7.09% (active).
With `CNC(=O)c1cccc(NC(=O)c2ccc3c(c2)nnn3/C(C#N)=C/c2ccccn2)c1`, the growth in [1] is -31.3% (active); in test [2], -84.4% (active); in test [3] it was 73%; in test [4], 71%; in test [5] it was -12.4% (active); in test [6] it was 2.89% (active). The growth in [7] was -13.4% (active); in test [8], -86.6% (active); in [9] it was -76.6% (active); in test [10] it was -60.7% (active); in [11], -30.5% (active); in [12], -15.8% (active). For the same compound, the growth is -7.22% (active) in test [13]; -25.4% (active) in [14]; -24.2% (active) in [15]; 25.7% in [16]; 115% in [17]; -24.5% (active) in test [18]. Also, the growth in test [19] was -19.2% (active).
In the case of `Nc1cc2ccccc2c(=O)n1NC(=O)c1ccc(I)cc1`, the growth in test [1] was 102%; in [2], 101%; in test [3], 70%; in [4], 95.6%; in [5], 97.4%; in [6] it was 100%. In addition, the growth in [7] was 101%; in test [8], 93.2%; in test [9], 103%; in test [10], 102%; in test [11], 94.2%; in test [12] it was 107%. Moreover, the growth in test [13] is 92%; in test [14], 115%; in test [15] it was 106%; in [16], 83.6%; in test [17], 103%; in test [18] it was 97.8%. Moreover, the growth in [19] is 99.2%.
`COc1cc2c(c(OC)c1OC)C(=O)CC(c1cccc(NC(=O)c3cc([N+](=O)[O-])ccc3Cl)c1)O2` (configuration not stated): the growth in test [1] was -0.987% (active); in [2], 23.2%; in test [3], 12.9%; in test [4] it was 52.6%; in test [5] it was 30.7%; in test [6], 42.7%. Further, the growth in test [7] is 23.3%; in test [8], 45.2%; in [9], 34.1%; in test [10] it was 15%; in [11], 52.3%; in test [12], 24%. Moreover, the growth in [13] was 29.9%; in [14] it was 65.8%; in test [15], 6.5% (active); in [16], 20.8%; in test [17] it was 131%; in test [18], 22.8%. Moreover, in test [19], the growth is 14.4%.
Regarding `O=C(/C=C/c1cccc(OCc2ccccc2)c1)c1nc2ccccc2[nH]1`, the growth is -75.5% (active) in [1]; -45.7% (active) in test [2]; 66.8% in test [3]; 53.6% in test [4]; -65.8% (active) in [5]; 25.9% in test [6]. Moreover, the growth was 72.1% in [7]; 56% in [8]; 94.9% in test [9]; 100% in test [10]; 36.4% in test [11]; 59% in test [12]. The growth in test [13] is 33.2%; in test [14], 62.8%; in [15] it was 62.5%; in [16], 66.1%; in [17] it was 91.3%; in test [18], 10.2%. Also, the growth in [19] was 5.98% (active).
For the compound `C=Cn1cc(C(=O)O)c(=O)c2cc(F)c(N3CCN(c4nccc(-c5nccs5)n4)CC3)cc21`, the growth in test [1] was -51.5% (active); in test [2], -52% (active); in test [3], -23.3% (active); in test [4] it was -0.431% (active); in test [5], 5.03% (active); in [6], 8.48% (active). For the same compound, the growth in [7] was -47.7% (active); in [8] it was -84.7% (active); in test [9], -38.5% (active); in [10], -83.2% (active); in [11], -24.2% (active); in test [12], -16.8% (active). Moreover, the growth was -61.5% (active) in [13]; -13.2% (active) in test [14]; -43% (active) in test [15]; -37.1% (active) in [16]; -21.4% (active) in test [17]; 15.3% in test [18]. For the same compound, the growth in [19] was 1.77% (active).

These data come from PubChem BioAssay (NCI).
